VLA-4 inh: inhibition in human VLA-4 binding assay, primary screen, VLA-4 allosteric modulator project, MLPCN library, flow cytometry, VLA-4 expressing cells; Integrin alpha-4 (Homo sapiens), P13612; ligand binding flow cytometry; inhibition, % (about 7 µM as worked out from the volumes in the protocol); actives 0.2% (n = 330,000); AID 2557, 2010; in the data active = inhibition above about 50%
MEX-5 binding: MEX-5 zinc finger RNA-binding disruptors – biochemical, C. elegans, fluorescence polarization, MLPCN library, primary screen | Zinc finger protein mex-5 (Caenorhabditis elegans), Q9XUB2 | MEX-5/FITC-TCR2 RNA binding; hits give low values | activity score (negative = inhibition of binding), % at 10 µM | actives 0.38% (n = 300,000) | AID 1832, 2009;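 active = inhibition past about -25% in most replicates, and total fluorescence under double the plate's negative control median, limit read from the data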;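 also: 0% = DMSO and -100% = 5 µM competing unlabeled TCR2 RNA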
HTR2A ag: mouse Htr2a agonists via beta-arrestin recruitment, primary screen, cell-based, luminescence; CHO-K1 mHTR2A beta-arrestin complementation; percent of 30 µM serotonin response; activation, % at 7.6 µM; actives 0.66% (n = 360,000);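 active = activation above a run cutoff, the mean activation of all tested compounds plus 3 SD, cut at about 14% in these data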;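 also: 0% = plate median of compound wells and 100% = 30 µM serotonin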
GASC-1 inh: inhibitors of GASC-1 histone demethylase, primary screen, biochemical, fluorescence, DELFIA europium. inhibition, % at 2.35 µM. GST-JMJD2C(1-420) H3K9me3 demethylation. Lysine-specific demethylase 4C (Homo sapiens), Q9H3R0. actives 0.069% (n = 330,000);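 active = more than half of a compound's replicate wells show inhibition beyond 50%, single wells judged on their own value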;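 also: signal counts dimethyl H3K9 product captured on neutravidin plate; 0% = median of DMSO wells and 100% = 0.3 times that DMSO median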
V-ATPase pH: regulators of yeast V-ATPase proton pumping, primary screen, pHLuorin cytosolic pH fluorescence; S. cerevisiae; actives 0.37% (n = 350,000); AID 504577, 2011; response, % at 10 µM; in the data active = response mostly above about 7.3%, no sharp cut-off; inactive = mostly below about 5.4%; also: actives read high
Granule exo inh: LAMP-1 surface exposure blockers, TALL-104 cells – cell-based, flow cytometry, MLPCN library, primary screen; TALL-104 LAMP-1 surface exposure; cells stimulated with thapsigargin and PMA; inhibition, % at 10 µM; actives 0.66% (n = 360,000); AID 651702, 2012;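 active = inhibition above about 55%, limit read from the data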
OPRM1 ag: OPRM1 agonists via beta-arrestin recruitment, confirmation, counter-screen for mouse HTR2A agonist project, cell-based, luminescence, single concentration; activation, % at 9.3 µM; U2OS OPRM1 beta-arrestin PathHunter; DMSO 0%, DAMGO 9.3 µM 100%; shares compounds with HTR2A ag; actives 5.3% (n = 2,300);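 active = mean activation above the mean of DMSO-only wells plus 3 SD, cut at about 0.5% in these data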
Target sequence (P35372 whole entry, looked up): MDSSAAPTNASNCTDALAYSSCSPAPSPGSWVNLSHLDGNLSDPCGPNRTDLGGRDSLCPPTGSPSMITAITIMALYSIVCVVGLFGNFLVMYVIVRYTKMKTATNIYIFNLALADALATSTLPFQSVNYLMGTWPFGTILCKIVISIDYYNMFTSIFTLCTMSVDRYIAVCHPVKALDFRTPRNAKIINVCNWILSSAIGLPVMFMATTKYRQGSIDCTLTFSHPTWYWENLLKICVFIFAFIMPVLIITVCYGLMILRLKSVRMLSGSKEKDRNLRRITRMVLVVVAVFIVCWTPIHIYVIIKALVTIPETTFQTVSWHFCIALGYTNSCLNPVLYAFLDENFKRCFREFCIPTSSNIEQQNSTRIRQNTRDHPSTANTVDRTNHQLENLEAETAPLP
HTR2A ag conf: mouse HTR2A agonists, beta-arrestin recruitment, confirmation, cell-based, luminescence, CHO-K1 PathHunter, triplicate; shares compounds with HTR2A ag; DMSO 0%, 30 µM serotonin 100%; activation, % at 7.6 µM; actives 19% (n = 2,300);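 active = mean activation across triplicates above the hit threshold derived in the original primary screen, cut at about 15% in these data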
* = called active by the depositor; i = inactive; ? = inconclusive; . = no result shown. Most compounds without a hit are left out; they make up all but 2.2% or so of the library.

SMILES	VLA-4 inh	MEX-5 binding	HTR2A ag	GASC-1 inh	V-ATPase pH	Granule exo inh	OPRM1 ag	HTR2A ag conf
COc1ccc(CN2CCN(C(=O)c3cccs3)CC2)cc1	-22.9	1.2	29.0*	-0.7	2.4	-3.1	-0.4	50.0*
COc1ccc(OCC(=O)Nc2ccccc2C(=O)N2CCOCC2)cc1	-4.0	1.5	0.9	16.9	-0.1	-1.0	.	.
COc1ccc(NC(=O)CS(=O)(=O)c2cn(CC(=O)N3CCCC3)c3ccccc23)c(OC)c1	12.8	-1.6	4.3	-1.0	-3.4	-1.1	.	.
CCCCn1c(N)c(N(CCC(C)C)C(=O)C2CC(=O)N(c3ccc(OC)cc3OC)C2)c(=O)[nH]c1=O (stereo not given)	-6.5	-1.9	-4.5	-11.2	-1.9	-5.2	.	.
O=C(CNC(=O)c1ccccc1)N/N=C/c1ccc([N+](=O)[O-])s1	-1.7	-2.5	4.3	5.7	-0.8	-2.5	.	.
OCCNc1ncnc2c1ncn2[C@H]1CN(Cc2ccncc2)C[C@@H](CO)O1	.	.	15.3*	.	.	-3.9	.	-4.7
O=C(NCCc1ccccc1)C1CCCN(c2ncnc3c2nc2n3CCCCC2)C1 (stereo not given)	31.4	0.7	14.5*	-1.5	0.0	3.2	-0.7	-5.0
Cc1ccc([C@@H]2[C@@H]3C(=O)N(C)C(=O)[C@@H]3[C@]3(C)C(=O)N(Cc4ccccn4)CC(=O)N23)o1	3.8	1.2	16.6*	-2.1	-1.6	1.8	-0.6	-2.2
CCc1c(C)nn(C(=O)/C(C#N)=C\N(C)C)c1C	15.4	-0.3	42.4*	19.5	-0.1	-6.0	-0.1	1.8
O=C(CCC(=O)N1CCN(c2ccccc2F)CC1)c1ccc(Cl)s1	-17.1	.	18.6*	3.1	-2.4	-3.6	-0.3	-5.2
c1csc(C(c2nnnn2C2CCCCC2)N2CCN(c3nc4ccccc4s3)CC2)c1 (stereo not given)	.	-1.6	15.2*	i	0.7	0.9	-0.6	8.3
CN=C(c1ccc(C)cc1)n1c(=S)nc(-c2ccc(C)cc2)n(C)c1=S	4.3	-3.7	15.5*	-2.0	1.8	4.8	-0.5	-4.6
CCN1C[C@@H]2[C@@H]3C(=O)N(C)C(=O)[C@@H]3[C@](C)(C1=O)N2C(=O)c1ccc(Br)cc1	.	.	-1.7	.	1.7	9.7	.	.
CCOC(=O)CCC(=O)Nc1ccc(S(=O)(=O)Nc2cc(OC)nc(OC)n2)cc1	8.2	1.3	21.6*	-7.0	-3.5	4.2	-0.6	-3.7
COc1ccc2c(c1)CCC(=O)[C@H](O)C[C@H](c1ccccc1)OC2=O	.	.	3.6	.	.	-7.1	.	.
O=C(NCCCNC(=O)c1ccccn1)c1ccc(F)cc1	-3.2	-2.2	1.0	-25.3	-1.1	11.7	.	.
CCOc1ccc(CN(C(=O)c2oc3ccccc3c2C)C2CCS(=O)(=O)C2)cc1 (stereo not given)	9.5	.	1.4	-9.6	-1.6	-3.4	.	.
CC(C)(C)OC(=O)N(Cc1ccccc1)Cc1ccc(OCc2cccc(NC(=O)C3CC3)c2)cc1	.	.	7.2	.	-2.5	-0.7	.	.
O=C(C1CCN(c2ncnc3c2nc2n3CCCCC2)CC1)N1CCN(c2cccc(Cl)c2)CC1	-8.6	-0.6	18.2*	10.8	-3.6	-28.8	-0.6	-1.3
Cc1ccc(S(=O)(=O)c2cnc(-c3ccccc3)nc2N2CCN(C)CC2)cc1	3.8	-3.3	51.5*	-5.0	1.1	5.7	-0.5	17.0*
COc1cc2c(cc1OC)C(C)N(S(=O)(=O)c1ccc(Cl)nc1)CC2 (stereo not given)	4.0	-2.2	2.6	?	-3.1	0.4	.	.
O=C(Cc1ccccc1)NCC(=O)N/N=C/c1ccc([N+](=O)[O-])s1	11.7	-1.0	18.5*	26.1	1.6	-4.0	-0.1	-0.7
